PubChem BioAssay (NCI)
This is part of a sample that, as a whole, favours compounds with a hit. Of some 83,000 tested, about 20% had one in any assay.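 Treatment: one concentration, 48 hours, 96-well format. Scoring: percent growth, with anything below 10 considered active.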 A number with no mark means an inactive call. Active and inactive are the calls of the source.

Columns and labels:
Assay in all cases: NCI-60 one-dose screen, 48 h (100 = growth as untreated, 0 = no growth, -100 = all killed)
Conditions in all cases: 10 µM unless noted
HCT-15 colon = test system: HCT-15 colon
HT29 colon = test system: HT29 colon
SNB-75 CNS = test system: SNB-75 CNS
SNB-19 CNS = test system: SNB-19 CNS
U251 CNS = test system: U251 CNS
PC-3 prostate = test system: PC-3 prostate
SK-MEL-5 melanoma = test system: SK-MEL-5 melanoma
UACC-62 melanoma = test system: UACC-62 melanoma
LOX IMVI melanoma = test system: LOX IMVI melanoma
SK-MEL-28 melanoma = test system: SK-MEL-28 melanoma
SK-MEL-2 melanoma = test system: SK-MEL-2 melanoma
EKVX NSCLC = test system: EKVX NSCLC
SN12C renal = test system: SN12C renal
UO-31 renal = test system: UO-31 renal
TK-10 renal = test system: TK-10 renal
ACHN renal = test system: ACHN renal
CAKI-1 renal = test system: CAKI-1 renal
A498 renal = test system: A498 renal
CCRF-CEM leukemia = test system: CCRF-CEM leukemia
MOLT-4 leukemia = test system: MOLT-4 leukemia

Row | SMILES | growth (HCT-15 colon) | growth (HT29 colon) | growth (SNB-75 CNS) | growth (SNB-19 CNS) | growth (U251 CNS) | growth (PC-3 prostate) | growth (SK-MEL-5 melanoma) | growth (UACC-62 melanoma) | growth (LOX IMVI melanoma) | growth (SK-MEL-28 melanoma) | growth (SK-MEL-2 melanoma) | growth (EKVX NSCLC) | growth (SN12C renal) | growth (UO-31 renal) | growth (TK-10 renal) | growth (ACHN renal) | growth (CAKI-1 renal) | growth (A498 renal) | growth (CCRF-CEM leukemia) | growth (MOLT-4 leukemia)
1 | CC(C)C1=NOC(=O)C1=Cc1cn(-c2cccnc2)nc1-c1ccccc1 | 94.2% | 99.1% | 88.4% | 93.9% | 83.5% | 94.1% | 102% | 90.4% | 80.2% | 112% | 111% | 100% | 87.5% | 89.7% | 101% | 99.2% | 78% | 99.2% | 11.4% | 11.8%
2 | Cc1cc(-c2ccc(N=Nc3c(S(=O)(=O)O)cc4cc(S(=O)(=O)O)cc(N)c4c3O)c(C)c2)ccc1N=Nc1cc(S(=O)(=O)O)c2ccccc2c1O | 104% | 100% | 98.5% | 94.4% | 99.5% | 96.9% | 100% | 93.6% | 106% | 107% | 111% | 81.1% | 98.1% | 73.1% | 102% | 95.4% | 78.9% | 96.4% | 106% | 102%
3 | CC1(C)CC[C@]2(C(N)=O)CC[C@]3(C)C(=CC[C@@H]4[C@@]5(C)C/C(=C/c6cccnc6)C(=O)C(C)(C)[C@@H]5CC[C@]43C)[C@@H]2C1 | -65.6% [100 µM] (active) | -35.6% [100 µM] (active) | -17.6% [100 µM] (active) | -90.1% [100 µM] (active) | -83.2% [100 µM] (active) | -19.6% [100 µM] (active) | -100% [100 µM] (active) | -70.5% [100 µM] (active) | -74.1% [100 µM] (active) | -59.7% [100 µM] (active) | -57.5% [100 µM] (active) | 1.54% [100 µM] (active) | -58.8% [100 µM] (active) | -95.1% [100 µM] (active) | -14.8% [100 µM] (active) | -61.1% [100 µM] (active) | -30.6% [100 µM] (active) | -83.4% [100 µM] (active) | 2.68% [100 µM] (active) | -9.98% [100 µM] (active)
4 | Cc1nc(Cl)cc(N(c2cc(Cl)nc(C)n2)c2ncc(C(=O)Nc3c(C)cccc3Cl)s2)n1 | 59.4% | 20.4% | -30.3% (active) | 72.9% | 54.6% | 32.4% | 46.2% | 53.3% | 14.2% | 78% | 87.4% | 84.7% | 37.5% | 24.8% | 36.7% | 14.1% | 4% (active) | 35.6% | 53.7% | 40.6%
5 | CC1=CCc2ccccc21 | 109% | 95.7% | 83.9% | 101% | 103% | 86.2% | 101% | 86.2% | 105% | 104% | 140% | 110% | 88% | 70.8% | 103% | 98.6% | 87.7% | 89.9% | 94.3% | 97%
6 | O=C(NCCCCCCCNC(=O)OCc1ccc2c(Cl)cc(Cl)c(O)c2n1)OCc1ccc2c(Cl)cc(Cl)c(O)c2n1 | -24.6% (active) | -67% (active) | -92.4% (active) | 0.446% (active) | -90.8% (active) | -54.5% (active) | -96.1% (active) | -79.3% (active) | -88.5% (active) | -83.1% (active) | -70.6% (active) | -45.8% (active) | -76.5% (active) | -100% (active) | -80.7% (active) | -99.9% (active) | -93.4% (active) | -80.6% (active) | 4.67% (active) | -2.43% (active)
7 | C[C@H]1[C@H](C)CC[C@]2(C(=O)N3CCN(C)CC3)CC[C@]3(C)C(=CC[C@@H]4[C@@]5(C)C/C(=C/c6ccco6)C(=O)C(C)(C)[C@@H]5CC[C@]43C)[C@H]12 | 32.5% [100 µM] | 26.3% [100 µM] | 62.3% [100 µM] | 47.7% [100 µM] | 17.4% [100 µM] | 29.9% [100 µM] | -46.8% [100 µM] (active) | 32.8% [100 µM] | -6.24% [100 µM] (active) | 35% [100 µM] | 42.1% [100 µM] | 42.3% [100 µM] | 28% [100 µM] | -97.5% [100 µM] (active) | 43.7% [100 µM] | 20.8% [100 µM] | 26.2% [100 µM] | 53.8% [100 µM] | 16.5% [100 µM] | 22.6% [100 µM]
8 | CC1(C)C(=O)/C(=C\c2cccnc2)C[C@]2(C)[C@H]3CC[C@@H]4[C@H]5[C@H](C(=O)/C=C/c6cccnc6)CC[C@]5(C(=O)O)CC[C@@]4(C)[C@]3(C)CC[C@@H]12 | -74.6% [100 µM] (active) | -72% [100 µM] (active) | -96.5% [100 µM] (active) | -83.3% [100 µM] (active) | -82.3% [100 µM] (active) | -38.4% [100 µM] (active) | -73.5% [100 µM] (active) | -89.8% [100 µM] (active) | -68.9% [100 µM] (active) | -71.7% [100 µM] (active) | -55.1% [100 µM] (active) | -73% [100 µM] (active) | -29.4% [100 µM] (active) | -32.9% [100 µM] (active) | -89.5% [100 µM] (active) | -71.1% [100 µM] (active) | -66% [100 µM] (active) | -77.5% [100 µM] (active) | -6.59% [100 µM] (active) | 4.49% [100 µM] (active)
9 | CCc1ccc(C2=C/C(=C/c3ccccc3)C(=O)N2CCc2ccc(S(N)(=O)=O)cc2)cc1 | 108% | 117% | 66.3% | 93.9% | 99.7% | 99.9% | 98.1% | 95.2% | 94.9% | 105% | 104% | 96.3% | 101% | 68.4% | 122% | 99% | 67.8% | 88.7% | 106% | 97%
10 | CC1(C)[C@@H](NOCCCN)CC[C@]2(C)[C@H]3C(=O)C=C4[C@@H]5C[C@](C)(C(=O)O)CC[C@]5(C)CC[C@@]4(C)[C@]3(C)CC[C@@H]12 | -15% [100 µM] (active) | -57.8% [100 µM] (active) | -56.5% [100 µM] (active) | -54.9% [100 µM] (active) | -71.6% [100 µM] (active) | -19.6% [100 µM] (active) | -51.4% [100 µM] (active) | -100% [100 µM] (active) | -82.6% [100 µM] (active) | -80.7% [100 µM] (active) | -63.8% [100 µM] (active) | -41.4% [100 µM] (active) | -82.8% [100 µM] (active) | -100% [100 µM] (active) | -84.1% [100 µM] (active) | -100% [100 µM] (active) | -79.1% [100 µM] (active) | -88.7% [100 µM] (active) | 11.6% [100 µM] | -6.4% [100 µM] (active)
11 | CC(C)CSc1ncnc2nc[nH]c12 | 97.2% | 99.5% | 101% | 93.8% | 103% | 81.7% | 95.6% | 84.8% | 98% | 101% | 107% | 95.3% | 94.7% | 93.9% | 82.4% | 90.3% | 98.6% | 87.5% | 86.8% | 128%
12 | O=C(NCCO)c1cccnc1 | 113% | 91.5% | 92.9% | 101% | 92.7% | 83.4% | 96% | 105% | 95% | 106% | 81.8% | 109% | 100% | 85.2% | 81% | 110% | 98.3% | 96.9% | 81.4% | 107%
13 | O=C(CCN1CCCCC1)c1ccc(Cl)cc1 | 98.5% | 104% | 89.1% | 103% | 107% | 91.6% | 97.6% | 103% | 91.3% | 108% | 104% | 101% | 111% | 96% | 103% | 110% | 95.2% | 79.5% | 93.6% | 108%
14 | COC(=O)[C@@H](NC(=O)NC(=O)NC(=O)CI)C(C)C | 37% | 60.2% | 102% | 94.5% | 100% | 85.5% | 85.2% | 83.1% | -77.4% (active) | 91.7% | 87.4% | 95.7% | 90.1% | -15.4% (active) | 89.8% | 79.8% | -61.6% (active) | 87.9% | -32.9% (active) | 10.6%
